According to PubChem BioAssay:
“And” between values parts separate entries of the source, which are not always exact repeats. Identical values can stand only once. Results filed as inconclusive are left out. The source made the active and inactive calls.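 Rule for the calls, unless noted: active = compounds whose cell count with miR-34 switched on is under 0.7 times the count with it off; inactive = the rest.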

How the values were obtained:
[1] = biological target: ATP-dependent translocase ABCB1 (Homo sapiens) (UniProt P08183); experiment: MDR1 (ABCB1) efflux transporter inhibition, cell-based (AID 377; in the data active = fluorescence slope change above about 50%); conditions: MDR1-expressing cells, fluorescent substrate accumulation slope; stronger effect = higher value; concentration not given here
[2] = hESC survival regulators, cell-based (AID 493140; call rule not given here;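 note: cells exposed to compounds for four days before counting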); conditions: human embryonic stem cell survival screen; stronger effect = higher value
[3] = liver-stage malaria parasite growth inhibition, primary screen, cell-based, HepG2, luciferase luminescence, HepG2 viability (AID 624349; in the data active = parasite load remaining mostly below about 12%, no sharp cut-off; inactive = mostly above about 10%;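 note: 100% = mean of DMSO negative control wells on the same plate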); conditions: P. berghei liver stage in HepG2, luciferase luminescence, concentration not given here; parasite load remaining: stronger effect = lower value; viability: measured here: HepG2 viability without parasites
[4] = stimulators of nuclear beta-catenin in C2C12, primary screen, imaging, WNT3A-conditioned medium, mouse C2C12, NPC library (AID 1117326; in the data active = nuclear beta-catenin stimulation mostly above about 4.2%, no sharp cut-off; inactive = mostly below about 10%; note: reference of the scale not given here); conditions: stronger effect = higher value
[5] = stimulators of insulin release from INS-1E, primary screen, cell-based, 5 mM glucose, NPC library (AID 1117329;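 active = compound raises insulin release from rat beta cells at 5 mM glucose, no numeric limit stated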; note: reference of the scale not given here); conditions: rat INS-1E insulin secretion, at 10 µM, stronger effect = higher value
[6] = growth inhibition of GSK3B-pretreated HCT116 cells – cell-based, CellTiter-Glo, 0.2 to 20 µM (AID 1117336;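 active = compounds lowering colon cancer cell viability after pretreatment blocking the GSK3B kinase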); conditions: HCT116 viability after GSK3B inhibitor, at 20 µM, stronger effect = higher value
[7] = inhibition of endothelial tube formation, primary screen, imaging, VEGF stimulated, CD31 staining, tube area, NPC library (AID 1117340;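 active = compound that reduces growth-factor-driven endothelial tube area in a mixed cell culture, no cutoff stated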); conditions: VEGF-stimulated ADSC/ECFC co-culture, at 10 µM, stronger effect = higher value
[8] = glucagon-like peptide 1 release enhancers, primary assay, NCI-H716 cell line, NPC library (AID 1117341;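 active = compound raises GLP1 secretion from the human gut endocrine cells, with no numeric limit stated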; note: reference of the scale not given here); conditions: NCI-H716 cells, at 10 µM, stronger effect = higher value
[9] = HCT116 colon cancer cell growth inhibition, primary screen, CellTiter-Glo luminescence, NPC library (AID 1117342;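 active = compounds that lower survival of HCT116 colon cancer cells in the luminescence readout, no numeric limit stated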); conditions: at 20 µM (top of the series)
[10] = CellTiter-Glo luminescent readout of SW480 viability loss, NPC library primary (AID 1117343;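 active = compounds that lower viability of the colon cancer cells in the luminescence readout, with no numeric limit stated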); conditions: CellTiter-Glo luminescence; at 20 µM (top of the series) unless noted
[11] = decreased DLD-1 cellular survival, CellTiter-Glo luminescent readout, NPC compound collection, primary HTS (AID 1117346;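 active = compounds that lower survival of DLD-1 colon cancer cells in the luminescence readout, no cutoff given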); conditions: DLD-1 viability, CellTiter-Glo luminescence; at 20 µM (top of the series)
[12] = sensitizers of A549 cells to miR-34 induction, primary screen, imaging, A549 dox-inducible miR-34, nuclei and caspase counts (AID 1347080); conditions: A549 miR-34 inducible, Hoechst nuclei count, 48 h
[13] = survival rescue of mitochondrial mutant cells in low glucose, primary screen, MELAS cybrids, Rieske KO mouse fibroblasts, CellTiter-Glo (AID 1508586;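 active = mean z-score across replicates of 1.96 or higher in either the MELAS or the Rieske mutant cell line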;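 note: z relative to plate mean and SD of compound and empty wells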)
[14] = viability rescue of complex I mutant cybrids, primary screen, cell-based, galactose medium, ATP luminescence (AID 1645843;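 active = z-score of at least 1.8 in each of two replicates, scored against plate mean and spread of sample wells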;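 note: positive z means more ATP and so rescue of galactose-driven cybrid death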); conditions: complex I mutant cybrid cells, 72 h, stronger effect = higher value
[15] = biological target: NAD(+) hydrolase SARM1 (Homo sapiens) (UniProt Q6SZW1); experiment: SARM1 TIR NADase inhibitors, cell lysate, NAD-Glo luminescence (AID 1508614;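 active = compound whose remaining NAD level is above about 45 nM, limit read from the data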;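 note: higher remaining NAD means stronger inhibition of SARM1 NADase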); conditions: SAM-TIR HEK293T lysate NADase, at 1 µM, stronger effect = higher value
[16] = stronger effect = lower value, cell number ratio, induced over uninduced
[17] = measured here: relative caspase fold change +Dox/-Dox
[18] = measured here: total cells with miR-34 induction, stronger effect = lower value
[19] = measured here: total cells without miR-34 induction
[20] = MELAS cybrid survival, CellTiter-Glo 48 h, stronger effect = higher value
[21] = Rieske KO mouse fibroblast survival, CellTiter-Glo 72 h

NAD(+) hydrolase SARM1 (Homo sapiens), sequence (Q6SZW1 whole entry, looked up): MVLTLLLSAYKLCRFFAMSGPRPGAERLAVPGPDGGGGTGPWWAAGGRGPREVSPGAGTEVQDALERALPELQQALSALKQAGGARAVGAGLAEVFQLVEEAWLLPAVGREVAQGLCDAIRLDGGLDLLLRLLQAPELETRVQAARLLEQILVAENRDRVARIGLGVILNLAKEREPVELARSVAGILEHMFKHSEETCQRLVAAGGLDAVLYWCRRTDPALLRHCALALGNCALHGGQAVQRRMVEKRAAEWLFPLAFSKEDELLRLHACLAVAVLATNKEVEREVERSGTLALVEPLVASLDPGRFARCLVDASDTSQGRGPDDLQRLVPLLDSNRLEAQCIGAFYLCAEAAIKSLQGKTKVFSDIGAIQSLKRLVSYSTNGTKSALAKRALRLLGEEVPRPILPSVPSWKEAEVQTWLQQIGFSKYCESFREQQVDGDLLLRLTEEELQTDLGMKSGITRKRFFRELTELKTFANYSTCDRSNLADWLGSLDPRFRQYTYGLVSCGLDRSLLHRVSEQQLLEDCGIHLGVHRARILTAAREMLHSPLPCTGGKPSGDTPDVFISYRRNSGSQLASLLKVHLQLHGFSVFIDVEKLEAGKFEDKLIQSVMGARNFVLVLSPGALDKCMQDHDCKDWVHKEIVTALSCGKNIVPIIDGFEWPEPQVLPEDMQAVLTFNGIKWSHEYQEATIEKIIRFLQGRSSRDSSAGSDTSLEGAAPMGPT
ATP-dependent translocase ABCB1 (Homo sapiens), sequence (P08183 whole entry, looked up): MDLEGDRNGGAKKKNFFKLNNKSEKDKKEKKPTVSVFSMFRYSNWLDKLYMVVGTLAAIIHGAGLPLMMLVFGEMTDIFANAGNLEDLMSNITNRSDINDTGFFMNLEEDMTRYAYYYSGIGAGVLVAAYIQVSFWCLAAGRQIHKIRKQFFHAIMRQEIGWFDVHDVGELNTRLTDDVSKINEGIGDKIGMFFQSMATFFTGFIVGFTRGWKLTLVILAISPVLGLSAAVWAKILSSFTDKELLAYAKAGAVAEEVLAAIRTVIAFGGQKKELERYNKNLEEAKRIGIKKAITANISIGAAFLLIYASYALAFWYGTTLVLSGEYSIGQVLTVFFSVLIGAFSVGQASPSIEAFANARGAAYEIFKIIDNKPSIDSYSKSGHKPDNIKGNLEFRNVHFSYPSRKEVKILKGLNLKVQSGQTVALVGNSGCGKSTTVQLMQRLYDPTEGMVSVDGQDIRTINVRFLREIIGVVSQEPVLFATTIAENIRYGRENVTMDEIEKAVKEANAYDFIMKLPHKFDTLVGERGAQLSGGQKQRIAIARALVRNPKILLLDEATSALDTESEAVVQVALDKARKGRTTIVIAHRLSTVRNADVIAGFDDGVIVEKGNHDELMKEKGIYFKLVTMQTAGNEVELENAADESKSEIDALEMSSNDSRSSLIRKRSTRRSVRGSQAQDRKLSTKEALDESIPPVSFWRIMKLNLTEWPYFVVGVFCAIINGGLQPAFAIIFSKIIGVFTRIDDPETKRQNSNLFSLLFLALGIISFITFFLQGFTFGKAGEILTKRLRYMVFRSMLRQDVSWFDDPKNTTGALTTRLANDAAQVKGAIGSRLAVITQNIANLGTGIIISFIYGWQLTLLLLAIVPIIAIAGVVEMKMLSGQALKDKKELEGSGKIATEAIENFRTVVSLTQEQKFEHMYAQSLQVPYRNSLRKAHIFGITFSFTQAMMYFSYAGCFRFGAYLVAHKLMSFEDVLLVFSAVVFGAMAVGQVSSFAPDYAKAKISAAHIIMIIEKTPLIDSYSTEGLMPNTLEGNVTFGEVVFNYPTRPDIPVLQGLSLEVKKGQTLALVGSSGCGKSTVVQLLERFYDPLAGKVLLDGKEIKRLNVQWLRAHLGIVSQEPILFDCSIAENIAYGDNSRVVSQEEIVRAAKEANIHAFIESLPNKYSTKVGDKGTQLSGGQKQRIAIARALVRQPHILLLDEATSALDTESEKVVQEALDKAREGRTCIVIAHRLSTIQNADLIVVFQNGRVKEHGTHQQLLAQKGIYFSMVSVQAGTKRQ

What does the source list for `OCCOCCN1CCN(C(c2ccccc2)c2ccc(Cl)cc2)CC1` (stereo not given)?
fluorescence slope change [1]: 127% (active); survival [2]: 12.3 (inactive); parasite load remaining [3]: 40.8% (inactive) and 106% (inactive); viability [3]: 45.3% and 147%; nuclear beta-catenin stimulation ([4]; at 10 µM): 3.6% (inactive); nuclear beta-catenin stimulation ([4]; stimulation, at 2 µM): 2.4%; insulin secretion stimulation [5]: 4.2% (inactive); viability decrease [6]: -78.9% (inactive); tube area decrease [7]: 28% (inactive); GLP1 secretion stimulation [8]: 13.3% (inactive); inhibition of viability [9]: 38.2% (inactive); viability decrease (inhibition) [10]: 46.4% (inactive); viability decrease (inhibition) [11]: 14.4% (inactive); fold change [12, 16]: 0.893 (inactive) and 0.907 (inactive) and 0.862 (inactive); fold change [12, 17]: 1.48 and 0.309 and 0.812; cell count [12, 18]: 8690 and 7710 and 8370; cell count [12, 19]: 9730 and 8500 and 9700; z-score [13, 20]: -0.954 (inactive) and -0.244 (inactive) and -0.546 (inactive); z-score [13, 21]: 0.434 and -0.172 and -0.069; z-score [14]: -0.645 (inactive)

With `COC(=O)C(c1ccccc1Cl)N1CCc2sccc2C1` (stereo not given) as the compound, how does the nuclear beta-catenin stimulation ([4]; at 10 µM) read?
Its nuclear beta-catenin stimulation is 0.3% (inactive).

And the nuclear beta-catenin stimulation ([4]; stimulation, at 2 µM)?
The nuclear beta-catenin stimulation was -0.7%.

And the insulin secretion stimulation [5]?
The insulin secretion stimulation was 1.9% (inactive).

What about the viability decrease [6] of the same compound?
Its viability decrease is 30.5% (inactive).

And the tube area decrease [7]?
The tube area decrease was 1.2% (inactive).

And the GLP1 secretion stimulation [8]?
Its GLP1 secretion stimulation is 3.9% (inactive).

And the inhibition of viability [9]?
Its inhibition of viability is 52.7% (active).

What about the viability decrease (inhibition) [10] of the same compound?
Its viability decrease (inhibition) is 18.6% (inactive).

And the viability decrease (inhibition) [11]?
Its viability decrease (inhibition) is 48.7% (inactive).

What about the fold change [12, 16] of the same compound?
Its fold change is 0.927 (inactive).

And the fold change [12, 17]?
The fold change was 0.912.

And the cell count [12, 18]?
Its cell count is 7680.

What about the cell count [12, 19] of the same compound?
Its cell count is 8290.

And the z-score [13, 20]?
The z-score was -0.416 (inactive).

And the z-score [13, 21]?
Its z-score is 0.984.

For `CCCC(=O)OCOC(=O)C1=C(C)NC(C)=C(C(=O)OC)C1c1cccc(Cl)c1Cl` (stereo not given), which nuclear beta-catenin stimulation ([4]; at 10 µM) is on record?
Its nuclear beta-catenin stimulation is 15.7% (inactive).

What about the nuclear beta-catenin stimulation ([4]; stimulation, at 2 µM) of the same compound?
Its nuclear beta-catenin stimulation is 12.3%.

What about the insulin secretion stimulation [5] of the same compound?
Its insulin secretion stimulation is 3.9% (inactive).

What about the viability decrease [6] of the same compound?
The viability decrease was -9.1% (inactive).

What about the tube area decrease [7] of the same compound?
Its tube area decrease is -4.1% (inactive).

What about the GLP1 secretion stimulation [8] of the same compound?
The GLP1 secretion stimulation was 5.1% (inactive).

And the inhibition of viability [9]?
The inhibition of viability was 25.4% (inactive).

And the viability decrease (inhibition) [10]?
Its viability decrease (inhibition) is 6.5% (inactive).

And the viability decrease (inhibition) [11]?
Its viability decrease (inhibition) is 14.3% (inactive).

And the fold change [12, 16]?
Its fold change is 0.959 (inactive) and 0.978 (inactive).

And the fold change [12, 17]?
Its fold change is 0.415 and 0.463.

What about the cell count [12, 18] of the same compound?
The cell count was 8260 and 7700.

What about the cell count [12, 19] of the same compound?
Its cell count is 8610 and 7870.

What about the z-score [13, 20] of the same compound?
Its z-score is 0.611 (inactive) and -0.319 (inactive).

What about the z-score [13, 21] of the same compound?
The z-score was -0.278 and 0.00408.

What about the z-score [14] of the same compound?
Its z-score is -1.31 (inactive).

Which results are given for `C=CCNC(N)=S`?
nuclear beta-catenin stimulation ([4]; at 10 µM): 5.1% (inactive); nuclear beta-catenin stimulation ([4]; stimulation, at 2 µM): 2.3%; insulin secretion stimulation [5]: -0.8% (inactive); viability decrease [6]: -2.15% (inactive); tube area decrease [7]: -31.3% (inactive); GLP1 secretion stimulation [8]: -0.3% (inactive); inhibition of viability [9]: -19.1% (inactive); viability decrease (inhibition) [10]: 23.8% (active); viability decrease (inhibition) [11]: -4.7% (inactive); fold change [12, 16]: 0.867 (inactive) and 0.831 (inactive); fold change [12, 17]: 1.24 and 0.686; cell count [12, 18]: 7540 and 8140; cell count [12, 19]: 8690 and 9790; z-score [13, 20]: -0.239 (inactive); z-score [13, 21]: -0.148; remaining NAD [15]: 10 nM (inactive)

With `CCOC(=O)/C=C(C)/C=C/C=C(C)/C=C/c1c(C)cc(OC)c(C)c1C` as the compound, how does the parasite load remaining [3] read?
Its parasite load remaining is 13.4% (inactive).

What about the viability [3] of the same compound?
Its viability is 74%.

What about the nuclear beta-catenin stimulation ([4]; at 10 µM) of the same compound?
The nuclear beta-catenin stimulation was -2.1% (inactive).

And the nuclear beta-catenin stimulation ([4]; stimulation, at 2 µM)?
Its nuclear beta-catenin stimulation is -0.4%.

What about the insulin secretion stimulation [5] of the same compound?
The insulin secretion stimulation was 2.6% (inactive).

And the viability decrease [6]?
The viability decrease was 62.2% (active).

And the tube area decrease [7]?
The tube area decrease was 3.9% (inactive).

And the GLP1 secretion stimulation [8]?
Its GLP1 secretion stimulation is -2.9% (inactive).

And the inhibition of viability [9]?
The inhibition of viability was 59.4% (active).

And the viability decrease (inhibition) [10]?
The viability decrease (inhibition) was 60.3% (active).

And the viability decrease (inhibition) [11]?
Its viability decrease (inhibition) is 25.3% (inactive).

And the fold change [12, 16]?
The fold change was 0.857 (inactive).

And the fold change [12, 17]?
The fold change was 1.

What about the cell count [12, 18] of the same compound?
Its cell count is 9250.

What about the cell count [12, 19] of the same compound?
The cell count was 10800.

What about the z-score [13, 20] of the same compound?
The z-score was 0.196 (inactive) and -0.0105 (inactive).

What about the z-score [13, 21] of the same compound?
Its z-score is 0.164 and -0.496.

What about the z-score [14] of the same compound?
Its z-score is -1.38 (inactive).
